Test results: PubChem BioAssay (Tox21)
Results filed as inconclusive are left out. A number with no mark means an inactive call. Active and inactive are the calls of the source. The call rests on the fitted dose curve; in most records, active means well fitted inhibition curve with a large enough effect in the signal ratio in the repeat runs, with a control signal flat; inconclusive means weak or mixed curves, or effect the other way; inactive means flat fitted curve, though single readings scatter; the % refers to the signal ratio.

target: D(2) dopamine receptor (Homo sapiens) (UniProt P14416); assay: Dopamine D2 receptor (DRD2) small molecule antagonists, cell-based qHTS assay (AID 1963595); conditions: HEK293-DRD2 cAMP HTRF antagonist mode; series mostly up to 92.4 µM; activity change, negative = inhibition: at the top concentration
Sequence (P14416 whole entry, looked up): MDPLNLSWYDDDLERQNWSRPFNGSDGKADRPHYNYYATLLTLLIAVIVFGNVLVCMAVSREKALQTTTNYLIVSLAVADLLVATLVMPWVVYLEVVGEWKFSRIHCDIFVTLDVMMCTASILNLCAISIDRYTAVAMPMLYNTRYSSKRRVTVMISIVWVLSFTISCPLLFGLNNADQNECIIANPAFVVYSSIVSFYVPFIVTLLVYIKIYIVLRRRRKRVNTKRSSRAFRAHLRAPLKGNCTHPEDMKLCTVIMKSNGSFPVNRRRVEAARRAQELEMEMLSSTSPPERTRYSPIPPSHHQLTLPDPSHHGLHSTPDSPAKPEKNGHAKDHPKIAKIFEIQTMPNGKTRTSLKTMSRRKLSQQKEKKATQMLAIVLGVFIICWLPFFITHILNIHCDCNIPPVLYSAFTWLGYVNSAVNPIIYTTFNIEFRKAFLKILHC
Method in brief: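 DRD2-HEK293; 0.1 mM Ro20-1724; cpd 10 min RT; NKH477 200 nM + quinpirole 12 nM, 30 min RT; HTRF cAMP (cAMP-d2/anti-cAMP cryptate), 665/620 nm ratio after 1 h.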
On the % scale 0 is the no-effect control and ±100 the full control effect; potency means the concentration at half of the fitted maximal effect.

Row | Structure (SMILES) | activity change, negative = inhibition | Potency
1 | CCC(C)c1cc([N+](=O)[O-])cc([N+](=O)[O-])c1OC(=O)C=C(C)C (configuration not stated) | 6.85% | 
2 | CCOC(=O)C(SP(=S)(OC)OC)c1ccccc1 (configuration not stated) | -8.16% | 
3 | CCOP(=S)(OCC)SCS(=O)(=O)C(C)(C)C | -5.32% | 
4 | c1coc(-c2nc3ccccc3[nH]2)c1 | 2.36% | 
5 | Cc1ccn2nc(S(=O)(=O)Nc3c(F)cccc3F)nc2n1 | 16.8% | 
6 | O=[N+]([O-])c1ccc(Cl)c(Cl)c1Cl | -0.621% | 
7 | CCOP(=S)(Oc1cnc(C(C)(C)C)nc1)OC(C)C (configuration not stated) | 4.08% | 
8 | O=C1c2ccccc2C(=O)c2ccccc21 | -1.46% [at 18.9 µM] | 
9 | CCN(CC)C(=S)[S-].CCN(CC)C(=S)[S-].[Zn+2] | 4.26% | 
10 | CCCCN(N=O)C(=N)N[N+](=O)[O-] | -0.236% | 
11 | IC(I)=C(I)I |  | 54.5 µM (active)
12 | CON(C)C(=O)Nc1ccc(Br)c(Cl)c1 | -0.721% | 
13 | CCC1(C2=NCCN2)Cc2ccccc2O1 (configuration not stated) | -5.54% [at 42.5 µM] | 
14 | C=CC(=O)OCC(COC(=O)C=C)(COC(=O)C=C)COC(=O)C=C |  | 54.5 µM (active)
15 | CCNC(=O)NC(=O)/C(C#N)=N/OC | 11.7% | 
16 | CCOc1nc(C(Cl)(Cl)Cl)ns1 | -6.01% | 
17 | CC(=O)[O-].CC(=O)[O-].[Hg+2] |  | 5.45 µM (active)
18 | O=CCCl | 6.74% | 
19 | ClC1=C(Cl)[C@]2(Cl)[C@@H]3[C@@H]4C[C@@H]([C@H]5O[C@@H]45)[C@@H]3[C@@]1(Cl)C2(Cl)Cl |  | 68.6 µM (active)
20 | CCCCOC(=O)c1ccccc1N | -1.21% | 
21 | Nc1cc(Cl)ccc1Cl | 7.75% | 
22 | CCCN1CCC[C@@H]2Cc3nc(N)ncc3C[C@H]21 | -0.151% [at 42.5 µM] | 
